Measured values published in PubChem BioAssay (NCI).
This is part of a sample that, as a whole, favours compounds with a hit. Of some 79,000 tested, about 15% had one in any assay. Calls of active or inactive are those of the source. Cut-off read from the data, not from the text of the source: active = growth inhibition above about 70%; inactive = the rest.

Assay: NCI Yeast Anticancer Drug Screen. Data for the rad50 strain (AID 155);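 note: 0% = growth of vehicle-only cultures of the same strain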
Conditions: S. cerevisiae rad50 strain growth inhibition; at 50.0 µM; stronger effect = higher value
How it was run: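 Relative growth inhibition (compound vs vehicle) was measured in yeast with a defined repair-gene alteration.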

SMILES	growth inhibition
S=C1NC=CC(S)N1 (stereo not drawn)	-3.3% (inactive)
COc1ccc(CC(=O)NC(N)=O)cc1	-6.35% (inactive)
OCC1CC=CCC1 (stereo not drawn)	2.35% (inactive)
C=C(C)c1ccc(C(=C)C)cc1	-45.9% (inactive)
Nc1nc2c(C(=O)NCc3cccs3)nnn2c2cccc(Cl)c12	-6.25% (inactive)
CC1(c2cccc[n+]2Cc2ccc(Cl)c(Cl)c2)OCCO1	6.7% (inactive)
CCOc1ccc(C2OCC(C)O2)cc1OC (stereo not drawn)	13.2% (inactive)
COc1cccc(C(N)C(=O)O)c1 (stereo not drawn)	-22.9% (inactive)
CC(C)/C=C1\CCC(CN2CCCC2)C1=O (stereo not drawn)	61.5% (inactive)
CC(=O)N(C)c1ccc(NC(=O)Nc2c(C)cccc2C)cc1	6.55% (inactive)
CC1=CC[P+](Cc2ccccc2)(c2ccccc2)C1 (stereo not drawn)	-25.4% (inactive)
COc1cc(C(c2ccc(O)c(OC)c2)c2ccc(O)c(OC)c2)ccc1O	31.9% (inactive)
CC(C)(C)CC(C)(C)c1ccc(OCCOc2ccc(S(=O)(=O)O)cc2[N+](=O)[O-])cc1	68.8% (inactive)
c1ccc(-c2cc(-c3ccccc3)nc(-c3ccccc3)c2)cc1	-7.2% (inactive)
COc1cc2oc(-c3ccc(O)cc3)c(OC3OC(C)C(O)C(O)C3O)c(=O)c2c(O)c1OC (stereo not drawn)	0.45% (inactive)
O=C1C=C(NCCc2ccccc2)c2ccccc2C1=O	38.5% (inactive)
c1cc2c3c(cccc3c1)-c1nc3c(ccc4ccccc43)nc1-2	-0.15% (inactive)
COc1cc(OC)c(C(=O)/C=C/c2ccccc2)c(O)c1OC	24.8% (inactive)
